Compounds with a hit are over-represented: about 12% of the library has one in this group of screens.
HP1b binding inh: blocks HP1-beta chromodomain binding to methylated histone tails | 0.56% of 390,000 active | Potency, µM (series often up to 114 µM), for inactives: at the top dose activity change, negative = inhibition, actives largely listed as inhibitors | P83916 | AlphaScreen HP1-beta / biotin-H3K9me3 peptide binding; note: nearly all actives have a fitted effect of over 70% in size
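HP1-beta protein (50 nM final) preincubated 30 min at room temperature with biotinylated H3(1-18)K9me3 peptide (50 nM) in PBS pH 7.4, 0.01% Tween-20, then compound added for 30 min. AlphaScreen streptavidin donor/nickel chelate acceptor beads (10 ug/mL final), 30 min dark, luminescence read.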
G9a inh: inhibitors of human histone lysine methyltransferase G9a. Potency, µM (doses to about 102 µM), for the others: at the highest dose activity, negative = inhibition, most hits filed as inhibitors. 8.8% of 350,000 active. Q96KQ7. G9a H3K9 monomethylation, AlphaScreen, 2 h. AID 504332; note: % is set by controls: 0 for no effect and ±100 for the full control effect; nearly all actives have a fitted effect of over 75% in size
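Chemiluminescent proximity detection of H3K9 monomethylation, read after 10 min bead incubation in the dark. Reaction: 20 nM G9a, 500 nM biotin-H3K9 peptide, 20 uM SAM cofactor, 2 h, room temperature, following 15 min enzyme-compound preincubation.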
JMJD2A Tudor inh: JMJD2A Tudor domain (human) inhibition | AlphaScreen JMJD2A-Tudor / H3K4me3 peptide binding | Potency, µM (doses to about 114 µM), for the others: top-dose activity change, negative = inhibition, actives largely listed as inhibitors | 4.4% of 390,000 active; note: % is set by controls: 0 for no effect and ±100 for the full control effect; nearly all actives have a fitted effect of over 50% in size
Sfp inh: Sfp phosphopantetheinyl transferase inhibition | Potency, µM, for the others: largest response in the series, negative = inhibition, most hits filed as inhibitors | AID 1490 | Biochemical Sfp PPTase activity, qHTS | Q9F4F7 | 3.5% of 310,000 active;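 note: the enzyme is Sfp with the accession as filed and its product quenches rhodamine fluorescence; 0% = enzyme reaction without inhibitor and -100% = no enzyme wells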
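Reaction rates are the 30-min fluorescence difference (ex 525, em 598 nm) in wells containing 15 nM Sfp, 5 uM rhodamine-CoA and 12.5 uM BHQ-2-YbbR at pH 7.6 with 10 mM MgCl2.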
PLK1 PBD inh: inhibitors of human PLK1 polo-box domain binding; P53350; Plk1 PBD binding of FITC phosphopeptide, fluorescence polarization; Potency, µM, inactives show max response, negative = inhibition, actives largely listed as inhibitors; 2.8% of 360,000 active; note: series mostly up to about 57 µM; % is set by controls: 0 for no effect and ±100 for the full control effect; nearly all actives have a fitted effect of over 65% in size
BAZ2B block: inhibitors of human BAZ2B bromodomain; AID 504333; Potency, µM (doses to about 114 µM), for the others: at the top dose activity change, negative = inhibition, actives largely listed as inhibitors; Q9UIF8; 4.4% of 360,000 active; AlphaScreen BAZ2B-H3K14Ac peptide displacement; note: % is set by controls: 0 for no effect and ±100 for the full control effect; nearly all actives have a fitted effect of over 60% in size
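Multi-concentration screen (max 110 uM) measuring displacement of acetylated histone H3 peptide from BAZ2B by AlphaScreen, using 50 nM protein, 50 nM peptide and 10 ug/mL streptavidin donor plus Ni-chelate acceptor beads.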
Active calls of the source: *; ? = inconclusive; / = no result given; [ ] = dose if it differs, or a comment. Calls come from the whole dose curve; as a rule, active = well fitted curve in the direction sought with a large enough effect; inconclusive = small, poorly fitted or top-dose-only effect, or another doubt; inactive = no such curve, though single readings can be large; an effect the other way counts as inactive or inconclusive. Potency is the fitted concentration of half-maximal effect.

SMILES | HP1b binding inh | G9a inh | JMJD2A Tudor inh | Sfp inh | PLK1 PBD inh | BAZ2B block
COc1cc(OC)c(C(=O)CCC(=O)O)cc1OC | 30.3% | 10.6%[59 µM] | -2.1% | 0.2% | -9.2% | 10.3%
CCOc1ccc(Cn2c(O)cc(=O)[nH]c2=O)cc1 | 41.5% | ? | -18.8% | 50.1µM* | -24.8% | -3.0%
Cc1cc2oc(=O)cc(CN3CCC(C)CC3)c2cc1Cl | 40.8% | -15.9%[59 µM] | 5.3% | -2.8% | -2.1% | -0.3%
COc1ccccc1C1NC(=O)c2ccccc2O1 (stereo not given) | 5.4% | / | -19.7% | 7.6% | 1.4% | 6.6%
COc1ccccc1-n1c(SCC(=O)N2CCc3ccccc32)nc2c(c1=O)SCC2 | 14.3% | -2.1%[59 µM] | -29.2% | 79.4µM* | 6.1% | -4.2%
Clc1ccccc1/C=N/N1CCN(Cc2ccccc2)CC1 | -27.8% | 24.0%[0.501 µM] | 56.2µM* | -10.1% | -4.1% | 44.7µM*
CCC(NC(=O)NNC(N)=S)(C(F)(F)F)C(F)(F)F | 14.0% | ? | -19.5% | 44.7µM* | -10.7% | -13.3%
COc1ccc(/C=C2/CSC/C(=C/c3ccc(OC)c(OC)c3)C2=O)cc1OC | 9.9% | / | -13.2% | / | -4.6% | /
CCCCCS(=O)(=O)c1oc(-c2cccs2)nc1S(=O)(=O)c1ccc(C)cc1 | 53.5% | 3.55µM* | -14.9% | / | / | -5.2%
CCCc1nnc(NC(=O)C2CC(=O)N(CCc3ccc(F)cc3)C2)s1 (stereo not given) | -7.6% | ? | -11.9% | -6.6% | ? | -23.6%
CN(C)c1ccc(C(CNS(=O)(=O)c2ccc(F)c(F)c2)c2c[nH]c3ccccc23)cc1 (stereo not given) | 31.6µM* | 39.8µM* | 22.4µM* | 3.7% | -2.6% | 22.4µM*
Cc1ccccc1-n1c(SC/C(O)=C(\C#N)c2nc3ccccc3[nH]2)nnc1-c1ccncc1 | ? | ? | 79.4µM* | 9.6% | ? | -2.4%
O=C(NCc1ccccc1Cl)C1CCN(S(=O)(=O)c2ccc(N3CCCC3=O)cc2)CC1 | 6.7% | 10.2% | ? | 8.7% | 11.9µM* | -6.8%
CCN1CCCc2cc(CN(CCN3CCOCC3)C(=O)Nc3ccc(C)c(C)c3)ccc21 | ? | 8.91µM* | 28.2µM* | -14.5% | -18.1% | 44.7µM*
CCOc1cccc(C(=O)NC(=S)Nc2ccc(N3CCCC3)cc2)c1 | 14.1µM* | ? | ? | ? | -13.7% | 8.91µM*
COc1ccc(CCNC(=O)Cc2c(C)c3c(cc(C)c4c(C)coc43)oc2=O)cc1 | 36.1% | 9.7%[59 µM] | -6.9% | / | / | -2.6%
CCC12CN3CCN(CC(C3)/C1=N\NC(=O)c1ccc(F)cc1)C2 | -14.9% | 31.1%[59 µM] | ? | -9.1% | 21.2µM* | -10.8%
CCCCCC[N+](C)(C)CCSSCC[N+](C)(C)CCCCCC | ? | ? | -23.6% | -18.0% | 1.19µM* | -3.7%
CCCCCCCCN1C(=O)C(O)=C(C(C)=O)C1c1ccccn1 (stereo not given) | 39.0% | ? | -14.6% | -0.9% | -1.8% | -5.0%
O=C(c1cnccn1)N1CCC2(CC1)CN(C(c1ccccc1)c1ccccc1)C2 | / | 4.0%[12.7 µM] | / | 13.0% | / | /
Cn1nc(C(=O)NCc2ccccc2)c2c1-c1ccccc1S(=O)(=O)C2 | 16.3% | -12.0% | -11.7% | 9.0% | -13.4% | ?
CC(=O)N1CCC2(CC1)CN(Cc1ccc(C#N)cc1)C2 | / | 1.9%[12.7 µM] | / | -3.6% | / | /
Cc1cccc(-c2nsc(SCC(=O)NCC3CCCO3)n2)c1 (stereo not given) | -9.5% | 17.8µM* | -2.3% | ? | 8.44µM* | -15.1%
COc1ccc(NC(=O)CN(C)CC(=O)NCc2ccc(C)cc2)cc1 | 17.6% | 18.5%[12.7 µM] | -13.9% | / | -6.3% | -4.2%
Cc1cc(/C=N/NC(N)=S)c(C)n1-c1ccc(Cl)cc1 | -20.6% | -6.6%[59 µM] | ? | -10.3% | 29.9µM* | -30.3%
SMILES | HP1b binding inh | G9a inh | JMJD2A Tudor inh | Sfp inh | PLK1 PBD inh | BAZ2B block
Cc1ccc(C(=O)CSc2nnc(-c3cccnc3)n2N)cc1 | 12.7% | 31.6µM* | 50.1µM* | 0.6% | -18.1% | -5.8%
Cc1cc(C)n2nc(SCc3cc(=O)oc4cc(O)ccc34)nc2n1 | / | ? | / | -15.2% | / | 50.1µM*
CN1CCN(c2ccc(Cl)cc2NC(=O)CCN2C(=O)c3ccccc3C2=O)CC1 | 7.7% | ? | ? | 6.5% | -2.8% | ?
CCN(CC)CCNC(=O)c1ccc(NC(=O)c2cccc(S(=O)(=O)N3c4ccccc4CC3C)c2)cc1 (stereo not given) | -1.9% | 1.8% | -35.1% | ? | 0.0% | -26.1%
NC(=O)CSc1nnc(NC(=O)c2ccc(S(=O)(=O)N3CCCCC3)cc2)s1 | 50.5% | 6.31µM* | -8.9% | / | -17.1% | 6.2%
O=C(Cn1c(=O)oc2ccccc21)NCc1cccc(Cl)c1 | 30.7% | 3.0%[59 µM] | 2.2% | / | / | -0.3%
COCCn1c(=O)c(CCc2ccccc2)nc2cnc(N3CCN(C)CC3)nc21 | / | -2.0%[12.7 µM] | / | 3.8% | / | /
CCN1/C(=C\C(C)=O)Sc2ccc(OC)cc21 | 12.0% | 5.01µM* | -23.3% | 1.6% | 1.7% | -27.7%
c1coc(-c2ccc3nncn3c2)c1 | / | / | / | / | 15µM* | /
O=C1C(=O)N(CCN2CCOCC2)C(c2ccccc2)/C1=C(\O)c1ccc2c(c1)OCCO2 (stereo not given) | 9.2% | ? | ? | 11.5% | -1.3% | -15.0%
CC1CN(c2nc(Nc3ccccc3F)nc(N)c2[N+](=O)[O-])CC(C)O1 (stereo not given) | 61.7% | 15.2%[0.501 µM] | ? | 5.9% | -5.9% | ?
Cc1ccc(CNC(=O)c2sc3nc4n(c(=O)c3c2C)CCCC4)cc1 | 20.8% | ? | ? | / | / | 50.1µM*
O=C(NCc1ccccc1)C1C(c2ccccc2)=Nc2ccccc2N1C(=O)c1ccncc1 (stereo not given) | / | / | / | / | -14.7% | /
COc1ccc(OCC(=O)Nc2ccc3c(c2)nc2n3CCSC2)cc1 | 2.7% | 2µM* | -13.2% | 4.7% | -19.4% | -0.7%
COc1ccc([C@H]2C[C@H](O)[C@@H](n3cc(-c4ccc(F)cc4)nn3)CN2CC2CCCCC2)cc1 | / | / | / | / | 0.7% | /
CC(=O)c1ccc(S(=O)(=O)N2CCNCC2)cc1 | 21.2% | / | -25.0%[11.4 µM] | -4.3% | 15µM* | -0.2%
CCOC(=O)c1ccc(S(=O)(=O)NNC(=O)c2cccc(N(C)C)c2)cc1 | 9.5% | 11.2µM* | -18.8% | 13.3% | -11.9% | /
CC(=O)N1CCc2c(sc3c2c(=O)n(-c2ccc(C)cc2)c(=O)n3Cc2c(F)cccc2Cl)C1 | 21.5% | 1.8%[59 µM] | -13.8% | / | / | 2.1%
COc1ccccc1C(=O)Nc1nnc(S(=O)(=O)N2CCOCC2)s1 | 48.9% | 2.2% | -1.4% | 15.2% | 0.2% | -4.8%
